Assay results from PubChem BioAssay.
Activity calls are given as the source filed them. Unless noted, no rule for the calls is given here.

Assays:
[1] = test system: Wnt5a (protein binding on small-molecule microarray); test: Wnt5a binders on small-molecule microarray, primary screen, biophysical, 635/667 nm fluorescence (AID 1142); details: 635 nm fluorescence, higher = more signal;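 also: fluorescence read at 667 nm with signal to noise per printed feature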
[2] = cell viability in Huh7 cells, primary screen, cytotoxicity control for HCV replication inhibitor project, CellTiter-Glo luminescence, basal, 48 h (AID 1143); details: Huh7 HCV replicon, higher = more signal, called active from +8 up or from −8 down;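 also: Huh7 hepatoma cells carrying a hepatitis C replication reporter with no stimulus; test concentration not given here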
[3] = P. aeruginosa biofilm formation inhibitors, primary screen, PAO1 strain, BacTiter-Glo luminescence, LB-PBS (AID 1144); details: 12 h, higher = more signal
[4] = CREB reporter modulators without forskolin, primary screen, cell-based, PC12, CRE-LacZ reporter, unstimulated (AID 1145); details: no forskolin, luminescence, 4.5 h, higher = more signal, called active from +8 up or from −8 down
[5] = CREB reporter modulators under forskolin, primary screen, cell-based, PC12, CRE-LacZ reporter, forskolin-stimulated (AID 1146); details: luminescence, 4.5 h, higher = more signal, called active from +8 up or from −8 down;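 also: PC12 cells with 6xCRE LacZ reporter stimulated by forskolin 10 µM; beta-galactosidase reporter signal reflecting CREB driven transcription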
[6] = target: Streptavidin (Streptomyces avidinii) (UniProt P22629); test: streptavidin binders on small-molecule microarray, primary screen, artefact control for SMM compound annotation, biophysical, 635/667 nm fluorescence (AID 1147); details: streptavidin binding, higher = more signal;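 also: signal reflects streptavidin binding to arrayed compounds as a control protein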
[7] = small-molecule binders of probe aInhba, primary screen, biochemical, small-molecule microarray, 635/667 nm fluorescence (AID 1148); details: higher = more signal;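 also: score merges 667nm spot fluorescence with signal-to-noise for antibody binding to printed compounds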
Torsin-1A (Homo sapiens) [8] = target: Torsin-1A (Homo sapiens) (UniProt O14656); test: torsin A binders from cell lysate, primary screen, small-molecule microarray, wild-type, 635/667 nm (AID 1149); details: COS7 hTOR1A-WT lysate, 635 nm fluorescence, higher = more signal
Torsin-1A (Homo sapiens) [9] = target: Torsin-1A (Homo sapiens) (UniProt O14656); test: small-molecule binders of mutant TOR1A in lysate, primary screen, cell lysate, small-molecule microarray, COS7 lysate, 635/667 nm fluorescence (AID 1150); details: COS7 hTOR1A mutant lysate, 635 nm fluorescence, higher = more signal;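 also: score pools 667 nm emission and signal to noise measuring lysate protein binding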
[10] = test system: Sonic hedgehog protein (Shh); test: small-molecule binders of Shh protein, primary screen, biochemical, small-molecule microarray, 635/667 nm fluorescence (AID 1151); details: small-molecule microarray binding, 635 nm fluorescence; higher = more signal;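 also: Shh protein binding to compounds spotted on small-molecule microarray slides; score combines spot fluorescence intensity with signal-to-noise across triplicate slides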

Torsin-1A (Homo sapiens), sequence (O14656 whole entry, looked up): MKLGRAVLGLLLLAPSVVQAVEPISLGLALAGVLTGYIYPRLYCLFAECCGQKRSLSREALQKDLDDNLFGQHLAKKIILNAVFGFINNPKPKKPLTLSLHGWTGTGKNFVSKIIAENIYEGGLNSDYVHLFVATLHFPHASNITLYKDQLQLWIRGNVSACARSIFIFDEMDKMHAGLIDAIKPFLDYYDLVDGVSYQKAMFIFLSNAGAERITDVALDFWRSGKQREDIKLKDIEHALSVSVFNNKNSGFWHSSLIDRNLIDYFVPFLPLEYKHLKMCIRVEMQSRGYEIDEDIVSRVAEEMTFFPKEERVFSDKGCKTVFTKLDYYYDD
Streptavidin (Streptomyces avidinii), sequence (P22629 whole entry, looked up): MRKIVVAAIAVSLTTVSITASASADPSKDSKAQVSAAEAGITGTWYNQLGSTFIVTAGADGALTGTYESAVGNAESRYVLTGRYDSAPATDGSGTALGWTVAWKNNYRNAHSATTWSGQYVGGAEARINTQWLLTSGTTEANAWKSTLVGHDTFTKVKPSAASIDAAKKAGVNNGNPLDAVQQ

Structure (SMILES)	composite z-score [1]	z-score [2]	z-score [3]	z-score [4]	z-score [5]	composite z-score [6]	composite z-score [7]	composite z-score (Torsin-1A (Homo sapiens) [8])	composite z-score (Torsin-1A (Homo sapiens) [9])	composite z-score [10]
COCOc1ccc(Br)cc1C(=O)[C@@H]1O[C@H]1c1cccc(OC)c1	-0.202	-1.97 (inactive)	0.64 (inactive)	1.2 (inactive)	-0.37 (inactive)	0.015	-0.149	0.736	0.437	0.349
CC(C)=CCCC(C)=CCON=C1C[C@@H](O)[C@@H](O)[C@@H]2[C@@H]3C(=O)N(c4ccc(F)cc4F)C(=O)[C@@H]3CC[C@H]12	-0.112	-5.27 (inactive)	-0.206 (inactive)	-1.2 (inactive)	-0.358 (inactive)	0.0534	-0.0178	-0.37	0.171	1.01
COc1ccc(O[C@H]2C=C[C@@H](c3ccccc3)O[C@@H]2COC(=O)CCC(C)=NO[C@@H]2O[C@H](COC(C)=O)[C@@H](OC(C)=O)[C@H](OC(C)=O)[C@H]2OC(C)=O)cc1	0.0276	-0.178 (inactive)	-0.333 (inactive)	2.85 (inactive)	0.847 (inactive)	0.484	-0.106	0.495	0.21	0.918
